Source: PubChem BioAssay (EPA / NIEHS)
Inconclusive results are not listed. Calls of active or inactive are those of the source. How the source made its calls: active means hit-call score of the fitted dose curve at least 0.9, where 1 is the maximum; inconclusive means response in the unintended direction; inactive means score below 0.9.

Biological target: human Retinoid X Receptor beta (RXRb), RXRB (gene 6257) (UniProt P28702)
Assay: ATG_RXRb_TRANS: Attagene TRANS-FACTORIAL HepG2 Assay for human Retinoid X Receptor beta (RXRb) (AID 2283013)
Method: ATG_TRANS is a cell-based, multiplexed-readout assay that uses HepG2, a human liver cell line, with measurements taken at 24 hours after chemical dosing in a 24-well plate.ATG_RXRb_TRANS is one of 30 assay component(s) measured or calculated from the ATG_TRANS assay. It is designed to make measurements of mRNA induction, a form of inducible reporter, as detected with fluorescence intensity signals by Reverse transcription polymerase chain reaction (RT-PCR) and Capillary electrophoresis technology.Data from the assay component ATG_RXRb_TRANS was analyzed into 1 assay endpoint. This assay endpoint, ATG_RXRb_TRANS, was analyzed in the positive analysis fitting direction relative to DMSO as the negative control and baseline of activity. Using a type of inducible reporter, measures of mRNA for gain-of-signal activity can be used to understand the reporter gene at the transcription factor-level as they relate to the gene RXRB. Furthermore, this assay endpoint can be referred to as a primary readout, because this assay has produced multiple assay endpoints where this one serves a reporter gene function. To generalize the intended target to other relatable targets, this assay endpoint is annotated to the nuclear receptor intended target family, where the subfamily is non-steroidal.
Human liver HepG2 cells are transiently transfected with multiple reporter transcription units (MRTUs) in 6-well plates using FuGene 6 reagent (Roche; 3 ml FuGene/1 mg DNA). The MRTU constructs are regulated by a cis-regulating element (promoter). […] A major difference between the CIS and TRANS system is that in CIS activities of endogenous TFs are measured, whereas the TRANS assay evaluates changes in activities of exogenous, chimeric NR-Gal4 proteins. […] At the end of 24 hour incubation, total RNA was isolated using TriZol reagent (Invitrogen). The isolated RNA is then reverse-transcribed using oligo(dT) primer and Mo-MLV reverse transcriptase (Invitrogen) with DNAse I (Ambion) treatment for 30 min. The one-tenth of the produced cDNA was amplified by PCR using Taq DNA polymerase (Invitrogen) and two reporter sequence-specific primers. The PCR products were fluorescently labeled by primer extension with 6-arboxyfluorescein (6-FAM) 5'-labeled reporter sequence-specific primer (2 min at 95 C, 20 s at 68 C and 10 min at 72 C) and these products were digested with 5U of HpaI (New England Biolabs) for 2h at 37 C. The fragments were purified using Qiaquick PCR columns (Qiagen), analyzed on an ABI 3130xL genetic analyzer (Applied Biosystems) with peak positions identified by using a set of X-rhodamine (ROX)-labeled MapMarker1000 molecular weight standards (BioVentures). The raw capillary electrophoresis data was processed using Attagraph software (Attagene).

Sequence of human Retinoid X Receptor beta (RXRb), RXRB (gene 6257) (P28702 whole entry, looked up): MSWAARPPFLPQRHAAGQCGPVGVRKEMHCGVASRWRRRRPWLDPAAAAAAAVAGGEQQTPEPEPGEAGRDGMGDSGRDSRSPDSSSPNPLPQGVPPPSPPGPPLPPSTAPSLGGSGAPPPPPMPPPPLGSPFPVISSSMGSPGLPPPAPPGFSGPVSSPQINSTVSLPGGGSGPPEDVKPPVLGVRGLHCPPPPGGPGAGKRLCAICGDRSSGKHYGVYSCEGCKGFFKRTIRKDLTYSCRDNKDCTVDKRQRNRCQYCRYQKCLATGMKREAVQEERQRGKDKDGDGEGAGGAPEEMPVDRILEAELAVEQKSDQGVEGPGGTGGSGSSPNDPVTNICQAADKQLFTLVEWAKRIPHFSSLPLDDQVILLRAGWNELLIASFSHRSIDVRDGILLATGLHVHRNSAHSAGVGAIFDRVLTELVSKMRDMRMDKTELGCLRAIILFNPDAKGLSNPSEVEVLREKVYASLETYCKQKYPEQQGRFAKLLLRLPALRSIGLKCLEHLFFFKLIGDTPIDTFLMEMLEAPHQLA

**Q.** With `CCCCCCC(C)Nc1ccc(Nc2ccccc2)cc1` (stereo not given) as the compound, how does the AC50 read?
**A.** 30.2 µM (active)

**Q.** How did the outcome turn out when `CN(c1nccc(=O)[nH]1)C1CCN(c2nc3ccccc3n2Cc2ccc(F)cc2)CC1` was run?
**A.** inactive

**Q.** Which outcome does the source give for `CCCCCCC(C)(C)S` here?
**A.** inactive

**Q.** Which outcome does the source give for `CCCCC(CC)C(=O)OC(C)C` (stereo not given) here?
**A.** inactive

**Q.** `C=C(CC(=O)O)C(=O)O` was tested. Which outcome did it give?
**A.** inactive

**Q.** Which outcome does the source give for `C[N+](C)(C)CCCCCC[N+](C)(C)C` here?
**A.** inactive

**Q.** For `C[C@H](CCC(=O)NCC(=O)O)[C@H]1CC[C@H]2[C@@H]3[C@H](O)C[C@@H]4C[C@H](O)CC[C@]4(C)[C@H]3C[C@H](O)[C@]12C`, which outcome is on record?
**A.** inactive

**Q.** For `NCc1ccco1`, which outcome is on record?
**A.** inactive

**Q.** `Clc1cc(Cl)c(-c2c(Cl)c(Cl)cc(Cl)c2Cl)cc1Cl` was tested. Which outcome did it give?
**A.** inactive

**Q.** Which outcome does the source give for `Cc1cc(CCC(=O)OCCOCCOCCOC(=O)CCc2cc(C)c(O)c(C(C)(C)C)c2)cc(C(C)(C)C)c1O` here?
**A.** inactive

**Q.** How did the AC50 turn out when `C=CCCC(=O)/C=C/C1C(C)=CCCC1(C)C` (stereo not given) was run?
**A.** 25.2 µM (active)

**Q.** With `O=C(O)CNc1ccccc1` as the compound, how does the outcome read?
**A.** inactive

**Q.** With `O=C1OC2(c3ccccc31)c1ccc(O)c(Br)c1Oc1c2ccc(O)c1Br` as the compound, how does the outcome read?
**A.** inactive

**Q.** With `O=C(O)CCCCCCCCC(=O)O` as the compound, how does the outcome read?
**A.** inactive

**Q.** `CCCSc1ccc2nc(NC(=O)OC)[nH]c2c1` was tested. Which outcome did it give?
**A.** inactive

**Q.** `CC=Cc1ccc(OCC)c(O)c1` was tested. Which outcome did it give?
**A.** inactive

**Q.** With `COc1ccc(CCC(C)=O)cc1` as the compound, how does the outcome read?
**A.** inactive

**Q.** With `Brc1ccc(Br)c(Br)c1` as the compound, how does the AC50 read?
**A.** 137 µM (active)

**Q.** `CC(C)=CCCC(C)CC(=O)O` (stereo not given) was tested. Which outcome did it give?
**A.** inactive

**Q.** How did the outcome turn out when `C=CCOC(=O)CCCCCC` was run?
**A.** inactive

**Q.** Which outcome does the source give for `C=C(C)C1CC=C(C)C(=O)C1` (stereo not given) here?
**A.** inactive

**Q.** How did the outcome turn out when `O=C(CC(=O)c1ccccc1)c1ccccc1` was run?
**A.** inactive

**Q.** For `CC(C)(C)c1ccc(C(=O)O)cc1`, which outcome is on record?
**A.** inactive

**Q.** For `O=C1c2ccccc2C(=O)c2c(O)ccc(O)c21`, which outcome is on record?
**A.** inactive

**Q.** For `C=C1C[C@]23C[C@@]1(O)CC[C@H]2[C@@]12C=C[C@H](O)[C@@](C)(C(=O)O1)[C@H]2[C@@H]3C(=O)O`, which outcome is on record?
**A.** inactive

**Q.** How did the outcome turn out when `NC(=S)NNC(N)=S` was run?
**A.** inactive

**Q.** With `COc1ccc(OC)c(N=Nc2c(O)ccc3ccccc23)c1` as the compound, how does the outcome read?
**A.** inactive

**Q.** With `CS(C)=O` as the compound, how does the outcome read?
**A.** inactive

**Q.** `CC(C)C(OC(=O)c1ccccc1)C(C)(C)COC(=O)c1ccccc1` (stereo not given) was tested. Which AC50 did it give?
**A.** 25.4 µM (active)

**Q.** How did the outcome turn out when `COS(=O)(=O)O` was run?
**A.** inactive

**Q.** Which outcome does the source give for `C=Cc1ccc(C(C)(C)C)cc1` here?
**A.** inactive

**Q.** With `CCCCCCCCCC(=O)OC` as the compound, how does the AC50 read?
**A.** 47 µM (active)

**Q.** Which AC50 does the source give for `CC(C)CCCCCCCCCCCCCCC(=O)O` here?
**A.** 11.4 µM (active)

**Q.** How did the outcome turn out when `COc1cc([C@@H]2c3cc4c(cc3[C@@H](O[C@@H]3O[C@@H]5CO[C@@H](C)O[C@H]5[C@H](O)[C@H]3O)[C@H]3COC(=O)[C@H]23)OCO4)cc(OC)c1O` was run?
**A.** inactive

**Q.** Which AC50 does the source give for `BrCc1cccc(Oc2ccccc2)c1` here?
**A.** 66.9 µM (active)

**Q.** Which outcome does the source give for `COC(CC(C)CCCC(C)(C)O)OC` (stereo not given) here?
**A.** inactive

**Q.** Which AC50 does the source give for `c1ccc(CN(Cc2ccccc2)Cc2ccccc2)cc1` here?
**A.** 13.1 µM (active)

**Q.** How did the outcome turn out when `Cc1ccc(-c2ccccc2)cc1` was run?
**A.** inactive

**Q.** For `[O-]n1ccccc1=S.[O-]n1ccccc1=S.[Zn+2]`, which outcome is on record?
**A.** inactive

**Q.** `CS(=O)(=O)OCCCCOS(C)(=O)=O` was tested. Which outcome did it give?
**A.** inactive
